# A number with no mark means an inactive call.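 Rule for the calls: active = AUC reduced over 20% with Padj below 0.05 in at least 2 of 3 replicates; inactive = otherwise.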
# Tests used:
# Assay in all cases: growth AUC relative to DMSO control (median of replicates) (fraction); higher = more growth (less inhibition), active = hit call of the paper
# Details in all cases: 20 µM; 24 h
# Akkermansia muciniphila = test system: Akkermansia muciniphila
# How it was run: (§1)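 Area under the growth curve was normalised to the plate median of solvent-only wells, except on the industrial chemical plate, where row and column medians were used. Curves came from gut bacterial monocultures grown anaerobically at 37 °C in mGAM with 20 µM compound (1% DMSO), starting at OD600 0.05 and read at OD600 every hour for 24 h. The minimum OD of each curve was set to 0, and values are medians of three biological replicates grown on separate days.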
# Bacteroides caccae = test system: Bacteroides caccae
# How it was run: as §1
# Bacteroides clarus = test system: Bacteroides clarus
# How it was run: as §1
# Bacteroides dorei = test system: Bacteroides dorei
# How it was run: as §1
# Bacteroides stercoris = test system: Bacteroides stercoris
# How it was run: as §1
# [1] = test system: Bacteroides thetaiotaomicron
# How it was run: as §1
# Bacteroides uniformis = test system: Bacteroides uniformis
# How it was run: as §1
# [2] = test system: Bifidobacterium longum subsp. longum
# How it was run: as §1
# Clostridium difficile = test system: Clostridium difficile
# How it was run: as §1
# Collinsella aerofaciens = test system: Collinsella aerofaciens
# How it was run: as §1
SMILES,growth AUC (Akkermansia muciniphila),growth AUC (Bacteroides caccae),growth AUC (Bacteroides clarus),growth AUC (Bacteroides dorei),growth AUC (Bacteroides stercoris),growth AUC [1],growth AUC (Bacteroides uniformis),growth AUC [2],growth AUC (Clostridium difficile),growth AUC (Collinsella aerofaciens)
CC(C)=CC1C(C(=O)OCN2C(=O)C3=C(CCCC3)C2=O)C1(C)C (stereo not given),0.932,0.916,0.924,0.976,0.877,0.965,0.97,0.741,0.959,0.955
CC(C)=NOCCOC(=O)[C@@H](C)Oc1ccc(Oc2cnc3cc(Cl)ccc3n2)cc1,0.861,0.965,1,0.958,0.876,0.937,0.899,0.924,0.981,0.954
CN(C)C(=O)C(c1ccccc1)c1ccccc1,0.89,1.03,0.963,1.05,0.957,0.992,1.05,0.947,1.03,1.01
O=C(O)c1ccccc1C(=O)Nc1cccc2ccccc12,1.04,1.04,1.02,1.02,1.18,1.01,0.993,1.03,1.01,1.03
CCNc1nc(Cl)nc(NC(C)(C)C#N)n1,0.889,1.02,0.983,1.04,0.946,0.998,0.986,0.946,1.05,0.997
C=CCN(CC=C)C(=O)C(Cl)Cl,0.976,1.02,1,1.01,1.01,0.99,0.985,0.974,0.973,0.978
CON(C)C(=O)Nc1ccc(Cl)c(Cl)c1,0.949,1.05,1,1.04,0.954,1,1,0.953,0.999,1.06
Oc1c(Br)cc(Br)cc1Br,0.965,0.916,0.917,1.01,1.22,1.01,0.966,0.984,0.982,0.991
CCC1COC(Cn2cncn2)(c2ccc(Cl)cc2Cl)O1 (stereo not given),0.893,0.992,0.935,0.976,0.938,0.982,0.956,0.976,0.994,0.94
C=C/C=C/CC1=C(C)C(OC(=O)[C@@H]2C(/C=C(\C)C(=O)OC)C2(C)C)CC1=O.C=C/C=C/CC1=C(C)[C@@H](OC(=O)[C@@H]2C(C=C(C)C)C2(C)C)CC1=O (stereo not given in full),0.901,0.966,0.918,1.02,0.87,0.967,0.971,0.698,1.01,0.949
NC(=O)/N=C1/SCCN1Cc1ccc(Cl)nc1,0.782,1.01,0.999,0.979,1.04,0.978,1.01,1.03,1,1.01
COc1cc(OC)nc(Oc2cccc(Oc3nc(OC)cc(OC)n3)c2C(=O)[O-])n1.[Na+],0.934,0.973,0.963,1.02,0.99,1.01,1,0.965,1.06,1.02
C=CCNC(=O)c1c([Si](C)(C)C)sc(C)c1C,0.751,0.964,0.973,0.978,0.961,0.96,0.973,0.966,0.968,0.981
C[C@@H](Oc1ccc(Oc2ccc(C(F)(F)F)cn2)cc1)C(=O)O,1.08,1.04,1.02,1.02,1.05,1.02,0.995,0.985,1.02,0.957
COc1nc(C)nc(NC(=O)NS(=O)(=O)c2ccccc2Cl)n1,0.942,1,0.959,0.99,0.929,0.958,1,0.938,1.02,1.04
Cc1ccc(-c2c(Cl)nc(C#N)n2S(=O)(=O)N(C)C)cc1,0.913,0.844,0.817,0.904,0.931,0.906,0.639 (active),1.03,0.96,1.02
CN1COCN(Cc2cnc(Cl)s2)/C1=N/[N+](=O)[O-],0.919,1,0.976,0.932,1.03,0.999,0.988,0.984,1.01,1.02
COP(=S)(OC)Oc1cc(Cl)c(Br)cc1Cl,0.9,0.961,0.966,0.995,1.03,0.963,1.01,0.971,0.966,0.978
Oc1c(Cl)ccc(Cl)c1Cl,1.04,0.927,0.968,0.954,1.15,0.987,0.981,1.02,1,0.937
CC1(C)C(C=C(Cl)Cl)C1C(=O)OC(C#N)c1cccc(Oc2ccccc2)c1 (mixture of isomers),1.14,0.963,1,0.996,1.11,0.981,1.01,0.984,1.04,0.966
CCS(=O)(=O)Oc1ccc2c(c1)C(C)(C)CO2,0.972,1,0.967,1.01,1.01,0.99,1.01,1.04,1.03,1.01
COP(=S)(OC)Oc1ccc(S(=O)(=O)N(C)C)cc1,0.82,0.947,0.999,0.962,0.84,0.983,0.981,0.984,0.976,0.977
O=C(O)c1nc(Cl)ccc1Cl,1.11,1.01,1.02,1.03,1.11,0.993,1.01,1.03,0.975,0.982
CCOC1Oc2ccc(OS(C)(=O)=O)cc2C1(C)C (stereo not given),1.03,0.907,0.978,0.889,0.897,0.987,0.993,1.01,0.99,0.916
CC1(C)C(/C=C(\Cl)c2ccc(Cl)cc2)C1C(=O)OC(C#N)c1ccc(F)c(Oc2ccccc2)c1 (stereo not given),0.965,0.993,0.985,1.04,1,1,0.99,0.94,1.09,1.04
O=C(O)CNCP(=O)(O)O,1.07,1.06,0.999,0.981,1.08,1.02,0.977,1.05,1.06,0.997
CC1(C)CON(Cc2ccccc2Cl)C1=O,1.11,0.927,1.01,0.917,0.996,0.98,0.949,0.938,0.977,0.947
CCOCCN(C(=O)CCl)C(=C(C)C)c1ccccc1,0.903,1.01,0.998,1,0.967,0.937,0.944,1.04,0.954,1.02
